Nrf2 block – Nrf2 qHTS screen for inhibitors; Potency, µM (highest dose often 46 µM), inactives show at the highest dose activity change, negative = inhibition, actives largely listed as inhibitors; hit rate 2.1% among 360,000; A549 ARE-Fluc reporter, luciferase luminescence, 18-24 h; note: % is set by controls: 0 for no effect and ±100 for the full control effect; nearly all actives have a fitted effect of over 60% in size
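A549 ARE_Fluc cells (5000/well, 5% FBS OPTI-MEM) pre-incubated 2 h, then treated with compounds 18-24 h at 37C/5% CO2 in concentration-response. CellTiter-Fluor viability read first; BugLite luciferase luminescence after 15 min at room temperature gives Nrf2 activity.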
rTrxR1 inhibitor – qHTS Assay for Inhibitors of Mammalian Selenoprotein Thioredoxin Reductase 1 (TrxR1): qHTS | AID 588453, 2011 | recombinant rTrxR1, NADPH fluorescence consumption, selenite substrate | Thioredoxin reductase 1, cytoplasmic (Rattus norvegicus), O89049 | Potency, µM (series often up to 114 µM), for inactives: top-dose activity change, negative = inhibition, most hits filed as inhibitors | hit rate 1% among 390,000; note: % is set by controls: 0 for no effect and ±100 for the full control effect; nearly all actives have a fitted effect of over 65% in size
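Rat TrxR1 (90 nM in the dispensed reagent) was pre-reduced with 400 uM NADPH for 5 min at room temperature, then incubated with compound for 15 min. After 400 uM selenite was added, NADPH fluorescence (Ex 340/Em 450 nm) was followed for 8 min.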
Mito fusion act – qHTS Assay for Small Molecule Inhibitors of Mitochondrial Division or Activators of Mitochondrial Fusion | S. cerevisiae fusion-defective mutant growth rescue, CellTiterGlo 48 h | Potency, µM (top dose mostly 46.1 µM), inactives show at the highest dose growth rescue (activation), actives largely listed as activators | hit rate 0.23% among 320,000; note: % of control where 0% means no effect; nearly all actives have a fitted effect of over 45% in size
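Compounds are tested for their ability to restore growth of mitochondrial fusion-defective yeast strains at non-permissive 37C in YPEG medium over 48 hours. Viability is quantified by luciferase luminescence.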
A549 tox-1 – Nrf2 qHTS screen for inhibitors: counterscreen for cytotoxicity. hit rate 0.16% among 390,000. A549 ARE-Fluc cells, CellTiter-Fluor viability, 18-24 h. Potency, µM (top dose mostly 46 µM), without a hit: at the highest dose activity change, negative = cytotoxicity, usual class: inhibitors; note: % is set by controls: 0 for no effect and ±100 for the full control effect
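A549 ARE_Fluc cells in 5% FBS OPTI-MEM were exposed to compounds in concentration-response for 18-24 h at 37 deg C. Viability was read by CellTiter-Fluor fluorescence (Ex 405/Em 525) after 30 min, before the luciferase read.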
IDH1 R132H inh – qHTS for Inhibitors of mutant isocitrate dehydrogenase 1 (IDH1): qHTS | hit rate 0.093% among 390,000 | AID 602179, 2012 | IDH1-R132H enzyme, NADPH consumption, diaphorase/resazurin fluorescence | Potency, µM (doses to about 76.6 µM), for the others: at the highest dose activity change, negative = inhibition, hits mostly inhibitors | Isocitrate dehydrogenase [NADP] cytoplasmic (Homo sapiens), O75874; note: % is set by controls: 0 for no effect and ±100 for the full control effect; nearly all actives have a fitted effect of over 65% in size
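IDH1-R132H (0.5 ug/mL) preincubated 30 min with compound, then NADPH (0.016 mM) and alpha-KG (2 mM) added; 80 min at RT, pH 7.5. Remaining NADPH coupled via diaphorase/resazurin to fluorescence (540/590 nm); concentration-response curves normalized to no-enzyme control.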
TrxR1 substrate – qHTS Assay for Substrates of Mammalian Selenoprotein Thioredoxin Reductase 1 (TrxR1): qHTS; hit rate 0.01% among 390,000; Potency, µM (highest dose often 114 µM), inactives show top-dose activity change, negative = substrate turnover; purified TrxR1 substrate turnover, NADPH consumption readout; Thioredoxin reductase 1, cytoplasmic (Rattus norvegicus), O89049; note: % is set by controls: 0 for no effect and ±100 for the full control effect; nearly all actives have a fitted effect of over 50% in size
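Rat TrxR1, dispensed at 90 nM, was prereduced with 400 uM NADPH (final) for 5 min at ~22 deg C, then incubated with compound 15 min before 400 uM selenite. A first-read NADPH fluorescence drop versus no-compound background flagged substrates.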
FLuc enzyme inh – Nrf2 qHTS screen for inhibitors: Purified Fluc Biochemical Counterscreen for Hit Validation | shares compounds with Nrf2 block | purified firefly luciferase, luminescence inhibition | Potency, µM (doses to about 57.5 µM), for the others: top-dose activity change, negative = inhibition, usual class: inhibitors | hit rate 4% among 1,400; note: % is set by controls: 0 for no effect and ±100 for the full control effect; nearly all actives have a fitted effect of over 65% in size
Target sequence (P08659 whole entry, looked up): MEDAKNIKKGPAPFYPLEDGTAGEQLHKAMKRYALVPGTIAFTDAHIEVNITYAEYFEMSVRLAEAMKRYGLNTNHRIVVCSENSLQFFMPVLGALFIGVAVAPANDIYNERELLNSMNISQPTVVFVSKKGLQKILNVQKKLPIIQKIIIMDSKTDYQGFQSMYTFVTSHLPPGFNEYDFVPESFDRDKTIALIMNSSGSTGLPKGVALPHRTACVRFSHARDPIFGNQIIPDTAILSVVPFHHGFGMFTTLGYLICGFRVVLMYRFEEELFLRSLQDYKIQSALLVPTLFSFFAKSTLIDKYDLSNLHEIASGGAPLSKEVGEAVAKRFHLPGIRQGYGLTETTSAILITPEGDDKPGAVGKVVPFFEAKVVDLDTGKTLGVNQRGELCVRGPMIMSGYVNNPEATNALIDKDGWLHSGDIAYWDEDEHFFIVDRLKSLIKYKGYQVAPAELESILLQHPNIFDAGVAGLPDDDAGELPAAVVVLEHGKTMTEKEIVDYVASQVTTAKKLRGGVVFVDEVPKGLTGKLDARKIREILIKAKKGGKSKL
A549 tox-2 – Nrf2 qHTS screen for inhibitors: A549 ARE-Fluc Cytotoxicity Counterscreen for Hit Validation. AID 720523, 2013. Potency, µM (doses to about 46.1 µM), without a hit: at the highest dose activity change, negative = cytotoxicity, actives largely listed as inhibitors. hit rate 2% among 1,400. shares compounds with Nrf2 block. A549 ARE-Fluc cells, cytotoxicity counterscreen;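 note: cells exposed to compounds for 18 to 24 hours; % is set by controls: 0 for no effect and ±100 for the full control effect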
ARE-Fluc inh – Nrf2 qHTS screen for inhibitors: Nrf2 A549 ARE-Fluc Confirmation Assay for Hit Validation; shares compounds with Nrf2 block; A549 ARE-firefly luciferase reporter, luminescence; Potency, µM (top dose mostly 46.1 µM), inactives show top-dose activity change, negative = inhibition, actives largely listed as inhibitors; hit rate 74% among 1,400; AID 720524, 2013; note: % is set by controls: 0 for no effect and ±100 for the full control effect; nearly all actives have a fitted effect of over 65% in size
* marks the source's active call; other numbers are inactive results; u = inconclusive; x = no result shown; [ ] = remark or other dose. This is a sample that favours compounds with a hit; in the whole collection about 3.1% have one here. Calls come from the whole dose curve; as a rule, active = well fitted curve in the direction sought with a large enough effect; inconclusive = small, poorly fitted or top-dose-only effect, or another doubt; inactive = no such curve, though single readings can be large; an effect the other way counts as inactive or inconclusive. Potency is the fitted concentration of half-maximal effect.

SMILES | Nrf2 block | rTrxR1 inhibitor | Mito fusion act | A549 tox-1 | IDH1 R132H inh | TrxR1 substrate | FLuc enzyme inh | A549 tox-2 | ARE-Fluc inh
Cc1ccc(NC(=O)CSc2nn(-c3ccccc3)c(=S)s2)cc1S(=O)(=O)N(C)C | 5.8µM* | -6% | 0% | u | -1% | -9% | -15% | -17% | 7.3µM*
CCc1cccc2c(-c3ccccc3)nc(SCC(=O)Nc3ccccc3OC)nc12 | 25% | 28% | x | 6% | 15% | -1% | x | x | x
Cc1ccc(-c2csc3ncnc(N4CCN(S(=O)(=O)c5ccc(C#N)cc5)CC4)c23)cc1 | x | x | x | x | -7% | x | x | x | x
O=C(Nc1ccc(C(=O)N2CCN(c3ccc(Cl)cc3)CC2)cc1)C1=CSCCO1 | u | 19% | -5% | -2% | 0% | 0% | x | x | x
COc1cc(OC)cc(C(=O)NNC(=O)c2ccccn2)c1 | 8.2µM* | -3%[57.1 µM] | -5% | u | -3% | 4%[57.1 µM] | -10% | -25% | 7.3µM*
O=C(Nc1ccccc1F)Nc1ccccc1N1CCCCC1 | 5.8µM* | -18%[57.1 µM] | 0% | u | 8% | -12%[57.1 µM] | -13% | -2% | u
COc1ccc2nc(SCC(O)c3cccc(Br)c3)[nH]c2c1 (stereo unspecified) | -10% | 18% | x | -1% | -6% | -4% | x | x | x
COC(=O)C(C)Sc1ncnc2c1c(-c1ccccc1)cn2-c1ccc(F)cc1 (stereo unspecified) | -18%[9.27 µM] | 19% | x | 1% | 0% | 8% | x | x | x
Cc1ccc(S(=O)(=O)N2CCC(n3c(C)nc4cccnc43)CC2)c(C)c1 | 9.2µM* | 4%[57.1 µM] | x | -11% | -16% | 1%[57.1 µM] | -2% | -9% | x
O=C(c1cnc(N2CCN(c3ccccn3)CC2)c2ccccc12)N1CCN(c2cccc(Cl)c2)CC1 | 5.8µM* | 114%[57.1 µM] | 13% | -30% | 1% | 63%[57.1 µM] | 4% | -22% | 8.2µM*
CCOc1cc(Cl)c(S(=O)(=O)n2cc(C)nc2CC)cc1Cl | 8.2µM* | 3% | x | -8% | -8% | 9%[11.4 µM] | 3% | 0% | 8.2µM*
O=C(COc1ccc(S(=O)(=O)NC2CCCCC2)cc1Cl)NCC1CCCO1 (stereo unspecified) | -6% | 12%[57.1 µM] | 0% | 3% | 12% | -26%[57.1 µM] | x | x | x
O=C(CNC(=O)C1CCCCCC1)OC(C(=O)Nc1cc(C(F)(F)F)ccc1Cl)c1ccccc1 (stereo unspecified) | 1% | x | x | 2% | x | x | x | x | x
O=C(N/N=C\c1c(O)ccc2ccccc12)c1ccc(O)cc1 | -20% | 33% | -5% | -15% | 16% | 7% | x | x | x
CCN(CC)C1=CC(=[N+]2CCCC2)CC(C)(C)C1 | 8.2µM* | -5%[57.1 µM] | 0% | -7% | 3% | -3%[57.1 µM] | 1% | -4% | 6.5µM*

Screening results: PubChem, National Center for Advancing Translational Sciences (NCATS)
